± gives the standard deviation of the averaged measurements. The full data set covers some 5,400 targets. This sample favours those with the largest changes.
Biological target: T1, UniProt O00255|O00255-2|O00255-3
T1 sequence (whole entry): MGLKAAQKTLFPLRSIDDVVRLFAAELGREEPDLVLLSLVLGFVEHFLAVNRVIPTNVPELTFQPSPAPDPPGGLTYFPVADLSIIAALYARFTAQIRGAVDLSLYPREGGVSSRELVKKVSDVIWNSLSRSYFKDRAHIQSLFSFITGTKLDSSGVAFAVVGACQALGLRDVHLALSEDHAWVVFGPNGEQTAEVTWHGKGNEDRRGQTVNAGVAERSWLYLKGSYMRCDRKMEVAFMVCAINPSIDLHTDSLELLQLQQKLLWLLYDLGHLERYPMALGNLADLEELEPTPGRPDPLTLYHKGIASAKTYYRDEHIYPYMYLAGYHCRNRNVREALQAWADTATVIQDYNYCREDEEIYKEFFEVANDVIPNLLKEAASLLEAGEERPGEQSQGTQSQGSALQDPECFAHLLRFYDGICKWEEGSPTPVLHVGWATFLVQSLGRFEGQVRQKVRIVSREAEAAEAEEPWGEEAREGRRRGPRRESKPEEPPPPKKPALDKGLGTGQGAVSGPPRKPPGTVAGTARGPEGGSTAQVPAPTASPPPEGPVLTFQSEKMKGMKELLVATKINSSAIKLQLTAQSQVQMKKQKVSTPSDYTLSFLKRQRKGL
Assay: NP40-soluble protein abundance relative to vehicle (solubility fold change) (ratio); higher = more soluble protein in presence of GTP
Experimental: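 Solubility proteome profiling in Jurkat crude lysate. Lysate was treated with Mg-GTP (0.1-10 mM) for 10 min at room temperature and 3 min at 37 °C, then solubilised with 0.8% NP40 and benzonase, followed by ultracentrifugation. Proteins were quantified by TMT10 LC-MS/MS; the value is the NP40-soluble abundance relative to the NP40-processed vehicle, from 3 independent experiments.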

## Nc1nc2c(ncn2[C@@H]2O[C@H](COP(=O)(O)OP(=O)(O)OP(=O)(O)O)[C@@H](O)[C@H]2O)c(=O)[nH]1 [guanosine triphosphate]
concentration: 0.1mM
  NP40-soluble protein abundance: 1.05 ± 0.044
concentration: 0.5mM
  NP40-soluble protein abundance: 1.04 ± 0.043
concentration: 1mM
  NP40-soluble protein abundance: 1.04 ± 0.065
concentration: 2mM
  NP40-soluble protein abundance: 1.07 ± 0.023
concentration: 4mM
  NP40-soluble protein abundance: 1.16 ± 0.069
concentration: 6mM
  NP40-soluble protein abundance: 1.14 ± 0.025
concentration: 8mM
  NP40-soluble protein abundance: 1.2 ± 0.016
concentration: 10mM
  NP40-soluble protein abundance: 1.21 ± 0.023
